From the supplement of paper PMC11417369
Over roughly 25,000 sequences, “ln(normalized median fluorescence intensity)” has its median near 7.1; the highest 2% begin near 10. This is one part of a sample in which the highest values are shown more often than they occur.

Tested on: PfSIP2 AP2 domain 1 (GST-tagged)
Assay: gcPBM binding intensity (ln(normalized median fluorescence intensity)); higher = stronger DNA binding
Method in brief: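 Using an Agilent 4 × 180k array, primer-extended double-stranded 36-bp intergenic genomic probes and negative controls were exposed for 1 h to GST-fused P. falciparum DNA-binding domains expressed in E. coli. Binding was carried out in 1× PBS with 1% milk, 0.2 mg/ml BSA, 0.5% salmon testes DNA and 0.03% Triton X-100, and protein was detected with Alexa488 anti-GST antibody and a 488 nm scan. Binding intensity is the highest Masliner-normalised natural-log median intensity across replicate spots of either probe orientation.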

In order of rising “gcPBM binding intensity (ln)” value:
1. TTTTAACAAAAAAAAAGAAAAGAAAAGAAAATAATA [XGTACX_negctrl_site530]  6.54
2. TAAATCAAAATAATTTAACACACAATTTTAATACTG [CACACA_site8744]  6.67
3. TAATAAGTACCTTTTGCATGTGGCACGCTTTTTTTT [TGCATGCA_site573]  6.75
4. AAACATAAATTTTATTGTACATTATATAGAATTTTC [XGTACX_site576]  6.81
5. TATAAACATAAAACCAGTACATATATATTTTTCTTC [XGTACX_site212]  6.84
6. AAGAAGAAACGGAAAAGTACAAAGAAGAAATAAGTA [XGTACX_site3680]  6.85
7. AATTGAATAAATTAAACATGCACAGATGTTCTATTT [TGCATGCA_site692]  6.89
8. AAATTTATTTCTGTGTGTCCACAAAAAAAAATCTTT [XGTACX_site691]  6.91
9. ATAATTTCAATATTTAATATCATATATATATATTTT [GTGCAC_negctrl_site713]  6.94
10. TTATTTATGATATATACACACTAACATTATTTATCC [CACACA_site6720]  6.95
11. AGTGATACTAATTTTTGTACGCATAAAAGAATATTC [XGTACX_site6055]  6.97
12. TTATAATATGGATACACACACATATATAAATATATA [CACACA_site5314]  6.98
13. TTATATGGCTCCATTTGTACGCATCCATGTTTTTAT [XGTACX_site6590]  6.99
14. CATACATTATAAGATACATGCATATATCTGAACATA [TGCATGCA_site797]  7.02
15. TCATATATATTATACACACACATATATAAATATATA [CACACA_site967]  7.03
16. TAATATATATGTATGGCACACACGGATAAATATATA [CACACA_site930]  7.04
17. ATATTTATATATAGTAGTACTTTCAATAATTTAAAT [XGTACX_site7276]  7.05
18. TAGGGATTATACCACACACACATACACATAAATATA [CACACA_site3178]  7.08
19. TTTCTATATTGGCATACATGCAAGAACGAAAAGATT [TGCATGCA_site117]  7.09
20. TTAACATCTTCGTTGACACACAAAAAAAAAAATAAT [CACACA_site1819]  7.1
21. GAAATTTCCCATATTACACACATACTATGATATATA [CACACA_site5987]  7.12
22. TAATAATAATTAAATTGTACATATAATATAATATAA [XGTACX_site8554]  7.15
23. GTGATGGTACAATATACACACTTAAAAAAAAAAAAT [CACACA_site5360]  7.17
24. TATTAAAATATGTCAGTTCTTAAAAAGTTGATGAGT [GTGCAC_negctrl_site77]  7.17
25. TTGTTCTTATTTCATTTTTATATGATATTTCATTAT [CACACA_negctrl_site1619]  7.17
26. ATAAAATATATATGCACACACATATATATTTCATAC [CACACA_site3547]  7.24
27. CGGCTATTTCTATATACATGCATTTAAAAAAAAAAT [TGCATGCA_site354]  7.27
28. AACATTATTTTGTGTACACATTCGGTTATATTATAT [CACACA_site5628]  7.31
29. TTTATTTTAAAATATAGTACGCAAATAAAAATAAAT [XGTACX_site7783]  7.33
30. TATAAATACATACGTACACACAAATATTAAAATATA [CACACA_site5129]  7.35
31. GAAATAATTTCATATACACACATATACATACATACA [CACACA_site1358]  7.5
32. ACCTATTTCAAACACACACACACACCCACAAACATA [CACACA_site977]  7.62
33. TATAAAAAAAATTGCACACATATTATACAGGACGAC [CACACA_site701]  7.96
34. CCAATGTTTTCTTGTGTACACATCATTAAAGAAAAA [CACACA_site5300]  7.96
35. AATAGAAAAAAATAAGTGCATTTTGGTATTCATCAT [GTGCAC_site9614]  8.14
36. ATACTATTTAAATGGGTGCTAAAAATAACAAAAATT  8.88
37. ATATAAATACGGTGTGCACACACATAATATATATAT [CACACA_site2271]  8.98
38. CATAAAAATGGATACACACACATAATATATATATAT [CACACA_site3619]  9.01
39. TATATATATATATATATATATATGTATGTGCATTTA [TGCATGCA_negctrl_site53]  9.08
40. AAAAAAAAAAAAAAAAAAATATATTATATATATATA [XGTACX_negctrl_site467]  9.19
41. TAATATTTTAATTGTGTGCACATTAATATTATAAAA  9.3
42. TATTGTTCTTATTTAGTGCATATATAATATAATATA [GTGCAC_site9827]  9.38
43. TTATTTTATTTTTTTGTGCACATATATATTTATAAA [GTGCAC_site9615]  9.43
44. AAATGTTGAAATGATACACACATATATATATATATA [CACACA_site2517]  9.59
45. TAATATAATATATAGGTGCAATATTAACAAAAATTT  9.61
46. GTAATTTTATATGGTTGTACATATATATATATATAT [XGTACX_site6659]  9.68
47. ATTATTTATATTATGGTGCATAATTTTGGGTTTCTT  10.2
48. GAACAAATTAAATAGGTGCATTAACATGTTCTATTT [GTGCAC_site9729]  10.4
49. ATGGATTATACGTGCACACATATATACCAATAAATA [CACACA_site4524]  10.5
50. ATGGATTATACGTGCACACATATATACAAATAAATA [CACACA_site640]  10.5
51. TAATGGATTATACGTGCACACATATATACAAATAAA [CACACA_site8116]  10.5
52. ATAATTTCATAATACGTGCACATAATATATAAAAAA  10.5
53. TTTATTTTTATTTTTGTGCACGGGATTAAATAAAAG [GTGCAC_site9842]  10.5
54. ACTATTTTCTTCAAAACATGCACCACATAAACATAA [TGCATGCA_site200]  10.5
55. TTTTTAATTTCAATGGTGCAGTAATAATATAATAGT  10.5
56. TCTATTTTTTATATGGTGCATTGTTCTTATTAATAT [GTGCAC_site9392]  10.5
57. AATAAATACTAAATGGTGCAAAATTTTTTAACACTG  10.7
58. TATATATATATATGGGTGCATTTTTTTGTCCATGTA [GTGCAC_site9868]  10.7
59. CATATAATTTTATGGGTGCATTTTTTTGTAAGACCA  11.1
